Data on 7 molecules can be found in PubChem BioAssay.

The nature of assay [1]: circadian clock period modulators, cell-based, LOPAC library, luminescence reporter (AID 2774).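 Further: values are relative to mean of DMSO wells on each plate.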 As to conditions: circadian reporter cells, at 7 µM, actives lie on both sides.
The test system of assay [2] is Hepatitis C virus NS3 helicase. Nature of the assay: HCV NS3 helicase inhibitors, primary screen, biochemical, fluorescence polarization, LOPAC1280 library (AID 687035; in the data active means inhibition above about 37%). The note with it: Purified HCV NS3 helicase, Cy5-dT15 ssDNA binding fluorescence polarization; stronger effect = higher value; concentration not given here.
Assay [3] can be described thus: Cy5 fluorescence quenching or enhancement artefacts, artefact control for HCV NS3 helicase inhibitor project, biochemical, LOPAC1280 (AID 687037). The note with it: Cy5-DNA-NS3h complex fluorescence interference counterscreen.
The subject of assay [4] is Aerobactin synthetase IucA (Klebsiella pneumoniae). Nature of the assay: IucA aerobactin synthetase inhibitors, biochemical, Tocris library, absorbance (AID 1345561).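 Further: 100% = enzyme without compound and 0% = no enzyme.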 The note with it: purified IucA enzyme assay, absorbance (OD) read-out; stronger effect = lower value;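 tested at 8 µM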.
The test system of assay [5] is Aerobactin synthetase IucA (Klebsiella pneumoniae, hypervirulent). Nature of the assay: IucA enzyme inhibition, biochemical, LOPAC library, absorbance readout (AID 1346212).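 Further: 100% = no compound wells and 0% = no enzyme wells.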 The note with it: IucA enzyme assay, absorbance (OD) readout; stronger effect = lower value;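 tested at 8 µM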.
Assay [6] in a line: sensitizers of A549 cells to miR-34 induction, primary screen, imaging, A549 dox-inducible miR-34, nuclei and caspase counts (AID 1347080;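 active means compounds whose cell count with miR-34 switched on is under 0.7 times the count with it off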). As to conditions: A549 miR-34 inducible, Hoechst nuclei count, 48 h.
Assay [7] in a line: phospholipid biosynthesis inhibitors in animal cells, primary screen, cell-based, LOPAC library, screen 4 (AID 1347384). As to conditions: phospholipid biosynthesis inhibition screen, at 10 µM.
A short description of assay [8]: viability rescue of complex I mutant cybrids, primary screen, cell-based, galactose medium, ATP luminescence (AID 1645843;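 active means z-score of at least 1.8 in each of two replicates, scored against plate mean and spread of sample wells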;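 further: positive z means more ATP and so rescue of galactose-driven cybrid death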). The note with it: complex I mutant cybrid cells, 72 h, stronger effect = higher value.
Assay [9] in a line: growth inhibition of DIPG glioma cells, dose response, cell-based, SU-DIPG-XIII, MIPE4.0, CellTiter-Glo, qHTS (AID 1347061; cut-off not given, nearly all actives have AC50 up to about 37 µM;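 further: cells exposed to compound for 48 hours before readout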). The note with it: SU-DIPG-XIII viability, CellTiter-Glo ATP luminescence. On the technique in general: Cellular ATP, detected with luciferase, serves as a proxy for viable cell number.
The nature of assay [10]: growth inhibition of DIPG glioma cells, dose response, cell-based, JHH-DIPG-1, MIPE4.0, CellTiter-Glo, qHTS (AID 1347062; cut-off not given, nearly all actives have AC50 up to about 27 µM). The note with it: JHH-DIPG-1 viability, CellTiter-Glo ATP luminescence.
A short description of assay [11]: growth inhibition of DIPG glioma cells, dose response, cell-based, SU-DIPG-IV, MIPE4.0, CellTiter-Glo, qHTS (AID 1347063; cut-off not given, nearly all actives have AC50 up to about 30 µM;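 further: compound exposure lasted 48 hours before the viability readout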). As to conditions: SU-DIPG-IV viability, CellTiter-Glo ATP luminescence.
The nature of assay [12]: SU-DIPG-VI glioma cell viability, MIPE4.0 library, CellTiter-Glo luminescence, qHTS (AID 1347066; cut-off not given, nearly all actives have AC50 up to about 30 µM;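 further: cells exposed to compound for 48 hours before readout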). The note with it: CellTiter-Glo ATP luminescence.
Assay [13] is described as follows: differential killing of epithelial or mesenchymal cells, primary screen, imaging, PC-3E GFP, TEM4-18 mCherry, co-culture (AID 1345086;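 active means compounds killing one labelled cell type while sparing the other, by normalised counts and ratio limits, not self-fluorescent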;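 on all read-outs here: cells exposed to compound for 72 h before imaging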;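 on red/green cell ratio (normalised): normalised mesenchymal count divided by normalised epithelial count so high means epithelial killing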). As to conditions: imaging cell counts, at 1 µM; for red/green cell ratio (normalised): actives lie on both sides.
The target of assay [14] is NAD(+) hydrolase SARM1 (Homo sapiens) (UniProt Q6SZW1). As to the kind of experiment: SARM1 TIR NADase inhibitors, cell lysate, NAD-Glo luminescence (AID 1508614;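 active means compound whose remaining NAD level is above about 45 nM, limit read from the data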). The note with it: SAM-TIR HEK293T lysate NADase, at 1 µM, stronger effect = higher value.
Assay [15] can be described thus: liver-stage malaria parasite growth inhibition, primary screen, cell-based, HepG2, luciferase luminescence, HepG2 viability (AID 624349; in the data active means parasite load remaining mostly below about 12%, no sharp cut-off; inactive means mostly above about 10%;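 further: 100% = mean of DMSO negative control wells on the same plate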). The note with it: P. berghei liver stage in HepG2, luciferase luminescence, concentration not given here; parasite load remaining: stronger effect = lower value; viability: measured here: HepG2 viability without parasites.
Assay [16] can be described thus: suppressors of polyQ aggregation in yeast, 75Q-TubU reporter (AID 1593). The note with it: Yeast 75Q polyglutamine aggregation reporter.
A short description of assay [17]: rescue of polyQ-huntingtin neuronal dysfunction in worms, whole organism, C. elegans mechanosensory neurons, N-terminal huntingtin (AID 1599). As to conditions: touch response, stronger effect = higher value.
A short description of assay [18]: inhibitors of mitochondrial cytochrome c release, biochemical, purified mitochondria (AID 1603).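 Further: mouse liver mitochondria challenged with calcium chloride; signal normalized to the plate average as 100%.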 As to conditions: stronger effect = lower value.
A short description of assay [19]: inhibitors of polyQ protein aggregation (AID 1604). As to conditions: polyglutamine-induced protein aggregation inhibition assay; stronger effect = higher value; tested at 2.5 µM.
Assay [20] is described as follows: enhancers of glutamate uptake in motor neurons, MN-1 cell line (AID 1612).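 Further: tested at 1 µM final; 0% = mean of DMSO vehicle wells on each plate; positive means more glutamate uptake than control and negative means less.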 The note with it: MN-1 motor neuron cells, stronger effect = higher value.
A short description of assay [21]: reducers of polyQ inclusions in PC12 cells, cell-based, NGF-treated PC12, GFPQ80 (AID 1614).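 Further: lower means fewer inclusions and 0 means no inclusions at all.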 As to conditions: PC12 NGF-treated GFP-polyQ80 inclusion reduction.
Assay [22] can be described thus: suppressors of polyglutamine aggregation in yeast, 75Q-TubH (AID 1616). As to conditions: S. cerevisiae 75Q-TubH polyglutamine aggregation suppression; stronger effect = higher value.
Setting [23] is: stronger effect = lower value, cell number ratio, induced over uninduced.
[24] abbreviates: measured here: relative caspase fold change +Dox/-Dox.
Setting [25] is: measured here: total cells with miR-34 induction, stronger effect = lower value.
[26] abbreviates: measured here: total cells without miR-34 induction.
The mark [27] stands for this setting: measured here: epithelial PC-3E GFP cell survival.
Where [28] appears, read: measured here: mesenchymal TEM4-18 mCherry cell survival.

Several values for one entry are separate records, joined by “and”; a condition that tells them apart may be missing. Identical values can stand only once. Records with an inconclusive call do not appear. For part of these data: Potency and affinity values are given separately. Activity calls are given as the source filed them. Unless noted, how the calls were made is not given here.

NAD(+) hydrolase SARM1 (Homo sapiens), sequence (Q6SZW1 whole entry, looked up): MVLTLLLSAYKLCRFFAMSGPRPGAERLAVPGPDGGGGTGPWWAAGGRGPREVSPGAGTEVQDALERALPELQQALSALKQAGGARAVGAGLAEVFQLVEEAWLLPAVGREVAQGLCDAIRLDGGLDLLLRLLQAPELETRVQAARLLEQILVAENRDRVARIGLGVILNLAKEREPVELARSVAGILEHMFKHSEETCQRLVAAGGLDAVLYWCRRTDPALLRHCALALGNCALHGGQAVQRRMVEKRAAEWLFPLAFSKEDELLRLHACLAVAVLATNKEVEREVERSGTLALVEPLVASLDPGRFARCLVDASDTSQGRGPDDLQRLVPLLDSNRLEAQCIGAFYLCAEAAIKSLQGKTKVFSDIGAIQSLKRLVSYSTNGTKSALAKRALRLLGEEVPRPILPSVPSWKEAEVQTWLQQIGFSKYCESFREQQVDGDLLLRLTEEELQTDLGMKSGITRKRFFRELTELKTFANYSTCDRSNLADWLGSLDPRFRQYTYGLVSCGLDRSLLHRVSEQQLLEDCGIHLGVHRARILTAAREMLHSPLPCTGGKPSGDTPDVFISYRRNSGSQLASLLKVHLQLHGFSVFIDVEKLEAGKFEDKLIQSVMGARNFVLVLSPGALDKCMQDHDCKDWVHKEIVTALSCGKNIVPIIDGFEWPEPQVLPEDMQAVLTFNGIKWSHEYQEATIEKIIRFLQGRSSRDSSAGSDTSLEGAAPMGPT

In the case of `NCc1cc(=O)[nH]o1`, in [1], the period change was -0.1 h (inactive). Also, in assay [2], the inhibition (usually the drop in the measured response relative to a control, in per cent) is -3% (inactive). Also, the fluorescence ratio (interference) in assay [3] is 1 (inactive). The remaining activity (as a rule, the signal under treatment as a percentage of the control signal) was 112% (inactive) in [4] and 89% (inactive) in assay [5]. Also, the fold change in assay [6] (stronger effect = lower value) is 0.974 (inactive); in assay [6] (setting [23]), 0.899 (inactive); in assay [6] (setting [24]) it was 1.71 and 1.62. Also, the cell count in assay [6] (setting [25]) was 10400 and 8970; in assay [6] (setting [26]) it was 10700 and 9980. Besides, in [7], the molecule was called inactive. Besides, the z-score in assay [8] is 0.465 (inactive) and -0.045 (inactive).
Regarding `Oc1ccc2c3c1O[C@H]1c4[nH]c5c(c4C[C@@]4(O)[C@@H](C2)N(CC2CC2)CC[C@]314)C[C@@]1(O)[C@H]2Cc3ccc(O)c4c3[C@@]1(CCN2CC1CC1)[C@H]5O4`, in assay [1], the period change is -0.025 h (inactive). Besides, the inhibition in assay [2] was -2% (inactive). The fluorescence ratio (interference) in [3] is 1 (inactive). Also, the remaining activity is 103% (inactive) in [4] and 120% (inactive) in [5]. For the same molecule, the outcome in assay [9], in assay [10], in assay [11] and in assay [12] was inactive. The fold change is 1.09 (inactive) and 0.956 (inactive) in assay [6] (stronger effect = lower value); 1.04 and 0.836 in assay [6] (setting [24]). In addition, the cell count in [6] (setting [25]) was 10400 and 9420; in assay [6] (setting [26]) it was 9540 and 9850. Also, in [8], the z-score is 0.855 (inactive) and 1.22 (inactive).
Turning to `CCC1(CC)C(=O)NC(=O)NC1=O`, in assay [13], the red/green cell ratio (normalised) was 0.85 (inactive). The normalised cell number turned out to be 0.92 in assay [13] (setting [27]) and 0.78 in assay [13] (setting [28]). Also, the remaining NAD in assay [14] was 10 nM (inactive).
As for `C#CCOC(=O)C1=CCCN(C)C1`, in assay [1], the period change is -0.055 h (inactive). Moreover, the inhibition in assay [2] is -1% (inactive). Besides, the fluorescence ratio (interference) in [3] was 1 (inactive). Also, the remaining activity in assay [4] was 105% (inactive); in assay [5], 121% (inactive). In addition, the fold change is 1.05 (inactive) in assay [6] (stronger effect = lower value); 0.926 (inactive) in assay [6] (setting [23]); 1.99 and 0.981 in assay [6] (setting [24]). In addition, the cell count in [6] (setting [25]) was 10200 and 8480; in assay [6] (setting [26]), 9640 and 9160. For the same molecule, the result in assay [7] was inactive. In addition, the z-score in assay [8] is -0.93 (inactive) and -0.57 (inactive).
As for `C[C@]12CC[C@H](OC3OC(O)C(O)C(O)C3O)C=C1CCC1C2CC[C@]2(C)[C@@H](c3ccc(=O)oc3)CC[C@]12O` (stereo partly drawn), the parasite load remaining in assay [15] was -0.075% (inactive). In assay [15], the viability (in general, a per cent measure of how many cells are alive, often set against a control) was found to be 22.8%. Besides, in assay [13] (counts scaled to control wells, 1 = unselective), the red/green cell ratio (normalised) is 0.18 (inactive). Further, the normalised cell number in assay [13] (setting [27]) worked out at 0.18; in assay [13] (setting [28]) it was 0.03. For the same molecule, the fold change in assay [6] (setting [23]) was 0.742 (inactive); in assay [6] (setting [24]), 0.885. For the same molecule, the cell count in [6] (setting [25]) is 150; in [6] (setting [26]), 202.
On to `CC(=O)O[C@H]1C[C@H](O[C@H]2[C@@H](O)C[C@H](O[C@H]3[C@@H](O)C[C@H](O[C@H]4CC[C@@]5(C)C(CCC6C5C[C@@H](O)[C@]5(C)[C@@H](C7=CC(=O)OC7)CC[C@]65O)C4)O[C@@H]3C)O[C@@H]2C)O[C@H](C)[C@H]1O[C@@H]1O[C@H](CO)[C@@H](O)[C@H](O)[C@H]1O` (stereo partly drawn), for which the score in assay [16] stood at 1.1. In [17], this molecule gave a rescue above control of 3.88. Besides, the cytochrome c release ratio in [18] was found to be 0.86. This molecule displayed an inhibition of aggregation in assay [19] of 100%. Also, the glutamate uptake change in assay [20] was -5.55%. This molecule also showed an inclusion score in assay [21] of 3. The aggregation suppression score in [22] amounted to 1.31. In addition, in [15], the parasite load remaining is 31.4% (inactive) and 0.905% (inactive). Also, the viability in [15] was 50.8% and 15.3%. Further, the red/green cell ratio (normalised) in assay [13] was 0.22 (inactive). Besides, the values for the normalised cell number in assay [13] (setting [27]) and in [13] (setting [28]) were 0.27 and 0.06, respectively. Further, the fold change was 0.6 (active) in assay [6] (stronger effect = lower value) and 2.31 in assay [6] (setting [24]). Also, the results for the cell count in assay [6] (setting [25]) and in assay [6] (setting [26]) were 258 and 431, respectively.
`O=C(Cc1ccc(Cl)c(Cl)c1)N1CCCCC1CN1CCCC1` (stereo not drawn): the period change in assay [1] is -0.135 h (inactive). In addition, the inhibition in assay [2] is -2% (inactive). Further, the fluorescence ratio (interference) in assay [3] is 0.9 (inactive). In addition, the values for the remaining activity in assay [4] and in [5] were 106% (inactive) and 90.2% (inactive), respectively. Besides, the fold change in assay [6] (stronger effect = lower value) was 1.01 (inactive) and 0.956 (inactive); in assay [6] (setting [24]), 1.27 and 0.734. For the same molecule, the cell count in [6] (setting [25]) is 9780 and 8020; in assay [6] (setting [26]), 9720 and 8380. The outcome in assay [7] was inactive. For the same molecule, in [8], the z-score was 0.175 (inactive) and -0.475 (inactive).
